Bioassay records: PubChem, several laboratories
V-ATPase pHluor = regulators of yeast V-ATPase proton transport. AID 504577. 350,000 tested, 0.37% active. response, % at 10 µM. S. cerevisiae, pHLuorin cytosolic pH fluorescence; in the data active = response mostly above about 7.3%, no sharp cut-off; inactive = mostly below about 5.4%; also: actives read high
tim10-1 inh = inhibits growth of tim10-1 mutant yeast | S. cerevisiae tim10-1 ts strain growth, BacTiter-Glo, 24 h | inhibition, % at 20 µM | 330,000 tested, 2.2% active;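 active = inhibition of at least 40%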;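 also: mutant grown at 25 °C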
PfHsp90 yeast 2 = reduces growth (ATP signal) of yeast expressing P. falciparum Hsp90; AID 504621; 310,000 tested, 0.32% active; inhibition, % at 9.4 µM; S. cerevisiae expressing PfHsp90, BacTiter-Glo ATP, 48 h; yeast lacking PDR1 and PDR3 efflux regulators;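 active = every replicate shows inhibition above about 80%, whatever the replicate mean, limit read from the data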
SKKanGAS inh = blocks kanamycin growth of S. pyogenes SKKanGAS strain; BacTiter-Glo, 6 h; inhibition, % at 7.5 µM; 300,000 tested, 1.3% active;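 active = mean replicate score, as percent of positive control median, at least 50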;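 also: strain carries kanamycin resistance gene driven by streptokinase promoter and grows in 40 µg/ml kanamycin; loss of luminescence reflects streptokinase promoter inhibition or plain growth inhibition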
TIM10 inh = TIM10 yeast growth inhibition | inhibition, % at 10 µM | S. cerevisiae TIM10 strain growth, BacTiter-Glo luminescence, 24 h | AID 463195 | 330,000 tested, 1.4% active;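 active = inhibition of 40% or more at the single tested concentration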;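 also: wild-type TIM10 isogenic control strain grown at permissive 25 °C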
tim23-1 inh = growth inhibitors of tim23-1 mutant yeast; S. cerevisiae tim23-1 growth, BacTiter-Glo luminescence, 24 h; inhibition, % at 20 µM; 330,000 tested, 1.3% active;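 active = growth inhibition of the mutant yeast at or above 50%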;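 also: temperature-sensitive mutant grown at 25 °C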
tim23-1 conf = tim23-1 yeast growth inhibition, confirmed; shares compounds with tim23-1 inh; S. cerevisiae tim23-1 growth, BacTiter-Glo luminescence, 24 h; inhibition, % at 20 µM; 4,400 tested, 83% active;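 active = inhibition above about 39% in either of two replicate wells at 20 µM, limit read from the data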;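 also: temperature-sensitive tim23-1 mutant grown at 25 °C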
Hits are given with their value; . = inactive; / = no result given. A selection: hits, their analogues and other compounds. The true share with any hit is near 4.6%.

SMILES	V-ATPase pHluor	tim10-1 inh	PfHsp90 yeast 2	SKKanGAS inh	TIM10 inh	tim23-1 inh	tim23-1 conf
Cc1cccc(-c2n[nH]c(=S)n2/N=C/c2cccs2)c1	.	.	/	.	.	50.6	43.1
COCCN(C(=O)c1ccc(N2C(=O)c3ccccc3C2=O)cc1)c1c(N)n(CC(C)C)c(=O)[nH]c1=O	.	.	.	/	.	60	51
Cc1ccccc1CSc1nsc(N)n1	.	.	/	.	.	52	50
C=CCc1cc(OC)ccc1OCCCCn1cncn1	.	.	.	.	.	.	/
COC(=O)Sc1nnc(-c2ccc(Br)cc2)o1	/	.	/	.	.	60	52
COc1ccc(OC)c(S(=O)(=O)NC(N)=NCCc2ccccc2OC)c1	/	.	/	.	.	.	/
Cc1c(Cl)cccc1NC(=S)NC1CCN(C(C)C)CC1	.	.	.	.	.	.	/
CCC(C)NC(=O)c1cc2c(=O)n(CC)c3ccccc3c2s1 (stereo not drawn)	.	.	.	.	.	52	49
Cc1ccccc1C(=O)NNC(=S)NC(=O)c1ccc(Cl)cc1Cl	.	.	.	.	.	.	/
COC/C=C/C1=CC2=CC(=O)C(C)(OC(=O)c3cnc4ccccc4n3)C(=O)C2=CO1 (stereo not drawn)	/	.	/	.	.	.	/
Nc1nc(Nc2ccccc2)sc1C(=O)c1ccccc1	.	.	.	.	.	54	43
CCCn1nnc(NC(=O)c2cccc(Cl)c2)n1	.	.	.	.	.	.	/
O=CN(/C=C1\Sc2ccccc2C1=O)Cc1ccccc1	.	.	.	.	.	68	66
CC1CCN(Cc2cc(=O)oc3ccc4ccccc4c23)CC1	.	.	.	.	.	.	/
CC1(C)CC(=O)C(C=Nc2ccc(NC3=C(C#N)C(=O)CC(C)(C)C3)cc2)=C(O)C1	.	.	.	.	.	.	/
COc1ccccc1C(=O)Nc1nnc(-c2ccc3c(c2)CCCC3)o1	.	.	.	58	.	52	56
Oc1ccc(Cl)cc1CNCc1ccc(F)c(F)c1	.	.	.	/	.	52.9	.
CCOC(=O)C1(C(N)=O)OC1(c1ccc(Cl)cc1)c1ccccc1Cl (stereo not drawn)	.	/	.	/	/	/	/
Cc1ccc(S(=O)(=O)N[C@@H](Cc2ccccc2)C(=O)CCl)cc1	.	.	.	/	.	69	48
O=C(O)Cn1nc2c3c(cccc3c1=O)-c1ccccc1-2	.	.	.	.	.	.	/
O=C(CCN1C(=O)c2ccccc2C1=O)C1=NN[C@@H]2C(=O)N(c3ccc4c(c3)OCO4)C(=O)[C@H]12	.	.	/	.	.	.	/
CCCCn1c(=O)[nH]c(=O)c2c1nc(Cn1ncc(Cl)c(Cl)c1=O)n2CCC	.	.	.	.	.	.	/
COc1ccc(C(=O)c2sc(Nc3ccccc3F)nc2N)cc1	.	.	.	.	.	50	54
Cc1cc(C(=O)Nc2ccc(Br)cn2)sc1C	.	.	.	/	.	63.8	68.5
C=CCn1c(-c2ccc(OC)cc2)nc2nc3ccccc3nc21	.	.	.	.	.	.	/
SMILES	V-ATPase pHluor	tim10-1 inh	PfHsp90 yeast 2	SKKanGAS inh	TIM10 inh	tim23-1 inh	tim23-1 conf
Cc1ccc(CNC(=O)CSc2nc3ccsc3c(=O)n2NC(=O)c2ccccc2)cc1	.	.	.	.	.	.	/
CN1CCN(S(=O)(=O)c2ccc(Sc3nnnn3-c3ccccc3)c([N+](=O)[O-])c2)CC1	.	.	.	.	.	.	/
Oc1ccc2ccccc2c1C=NCc1ccccc1	.	.	.	.	.	65	60
O=c1ccc(-c2ccc(S(=O)(=O)Nc3ccc(F)cc3)s2)n[nH]1	.	.	.	.	.	.	/
COc1cc(C2Nc3cccc4cccc(c34)N2)ccc1O	.	.	.	.	.	.	/
CC1(C)CC(=O)C(N=Nc2ccc(C(F)(F)F)cc2[N+](=O)[O-])=C(O)C1	.	.	.	.	.	78	78
COc1cccc(CN(c2ccc3c(c2)CCC3)S(=O)(=O)c2ccc(-n3cnnn3)c(OC)c2)c1	.	.	.	.	.	.	/
O=C1/C(=C\c2cccs2)N=C(c2cccs2)N1Nc1ccccc1	.	.	.	.	.	66	41
O=C1C=CC(=Nc2ccc3c(c2)C(=O)c2ccccc2-3)O1	.	/	/	/	/	/	/
CCn1cc(C(=O)NN)c(=O)c2cc(F)c(N3CCCCC3)cc21	.	.	.	.	.	51	.
CC(NC(=O)C1CCN(C(=O)c2ccc(F)cc2)CC1)c1ccc(-n2ccnc2)cc1 (stereo not drawn)	.	.	.	/	.	.	/
CCCn1c(N)c(N(CCOC)C(=O)CSc2c(Cl)cccc2Cl)c(=O)[nH]c1=O	.	.	.	/	.	.	/
CC1CCC/C(=C\c2ccc(O)cc2)C1=O (stereo not drawn)	.	.	.	.	.	.	/
C=CCNC1=C(Cl)C(=O)c2ccccc2C1=O	.	.	.	.	.	54	44
CC1CCN(c2ccc(-c3cccs3)nn2)CC1	.	.	.	.	.	68	72
Cc1ccc(-c2nc(Nc3cccc(O)c3)c3ccccc3n2)cc1	.	.	.	.	.	83	.
CC(C)OC(=O)/C(C#N)=C/c1cn(C)c2ccccc12	.	.	.	.	.	.	/
COc1ccc(CCNC(=O)CC(c2ccccc2)c2cccc(C)c2O)cc1OC (stereo not drawn)	.	.	.	.	.	.	/
Cc1cnc(NC(=O)c2sc(Nc3ccccc3)nc2N)o1	.	.	.	.	.	53	55
CC1CCCCC1Nc1nc2ccc(Cl)cc2n2cnnc12 (stereo not drawn)	.	.	.	.	.	.	/
CC(C)CN=Cc1c(O)c([N+](=O)[O-])cc2oc3c(c12)CCCC3	.	.	.	.	.	66	.
O=C(Nc1ccccc1)c1ccc(Br)o1	.	.	.	.	.	.	/
COC(=O)c1sccc1NC(=O)Nc1ccc(F)cc1F	.	.	.	.	.	.	/
Cc1ccc2cccc(NC(=S)NC(=O)c3c(Br)cnn3C)c2n1	.	.	.	.	.	.	/
Cn1cccc1C(NC(=O)c1ccccc1)C(Cl)(Cl)Cl (stereo not drawn)	.	.	.	.	.	.	/
SMILES	V-ATPase pHluor	tim10-1 inh	PfHsp90 yeast 2	SKKanGAS inh	TIM10 inh	tim23-1 inh	tim23-1 conf
COc1ccccc1N1CCN(C(=O)c2cc3ccccc3[nH]2)CC1	.	.	.	.	.	52.4	48.3
O=C1CC(N2CCN(c3ccc(F)cc3)CC2)C(=O)N1c1ccc(F)cc1 (stereo not drawn)	.	.	.	.	.	.	/
COc1ccccc1N1CCN(C(=O)c2ccc3c(c2)NC(=O)C(CSCc2ccccc2C)N3)CC1 (stereo not drawn)	/	.	/	.	.	.	/
CC(C)(C)OC(=O)C[C@@H]1C/C=C\C[C@@H](CC(=O)N[C@H](CO)Cc2ccccc2)C(=O)N2CCC[C@H]2COC1=O	.	.	.	/	.	.	/
Clc1ccc(-c2csc3ncnc(Cl)c23)cc1	.	.	.	.	.	59.7	41.6
CCCn1nnc(NC(=O)c2sc3ccccc3c2Cl)n1	.	.	.	.	.	53	42
CCCCCCSC1=C(C#N)C(c2ccccc2)CC(=O)N1 (stereo not drawn)	.	.	.	.	.	51	46
CCCCCOCC1CC(C/C(C)=N/NC(N)=S)C(=O)O1 (stereo not drawn)	.	.	.	.	.	.	/
Cc1onc(-c2ccccc2Cl)c1C(=O)N1CCCCC1	.	.	.	.	.	.	/
